Here are results for 38 compounds from PubChem BioAssay (NCI).

Compounds without any hit were thinned out: in the full panel of roughly 83,000, 20% have a hit.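 The test compound was applied at a single concentration to cells in 96-well plates for 48 hours, and percent growth was recorded.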 Activity calls are given as the source filed them. Rule for the calls: active = growth percent below 10; inactive = the rest.

The assay has as its system MDA-MB-231 breast. The experiment in a line: NCI-60 one-dose screen, 48 h (100 = growth as untreated, 0 = no growth, -100 = all killed). The settings on record: 10 µM unless noted.
For `COc1cc2[nH]c(C(=O)c3cc(OC)c(OC)c(OC)c3)c(N)c2cc1C#CC1CC1`, the growth is 58.4% (inactive). Then `COc1cc2c(cc1OC)C(=O)/C(=C/c1cc(-c3ccc4c(c3)OCO4)n[nH]1)C2`, with 24.6% (inactive). With `NS(=O)(=O)c1ccc(CCNC(=O)/C=C/c2ccc(Cl)cc2)cc1`, the growth was 98.4% (inactive).

Regarding `C/C(=N/NC(N)=S)C(=O)O`, the growth was 91.1% (inactive). Then `Cc1ccc(-c2ccc(Nc3ccccc3)nn2)cc1S(N)(=O)=O`, with 89.2% (inactive); and `CCC(c1ccc(OC)cc1)C(CC)c1ccc(O)c(CN2CCCCC2)c1` (stereo not drawn), with 77.6% (inactive). The figure for `COc1cc(-c2cc(-c3nc4ccc(F)cc4[nH]3)[nH]n2)cc(OC)c1OC` is 49.4% (inactive). Turning to `COc1cccc(NC(=O)c2sc3nc4c(cc3c2N)C(=O)CCC4)c1`, the growth is 14.7% (inactive).

For the compound `NC1(N)C=CC2=C(C=C1)C1(N)C3=C(C=CC(N)(N)C=C3)N2C2(N)C3=C(C=CC(N)(N)C=C3)N1C1=C2C=CC(N)(N)C=C1`, the growth is 67.3% (inactive). Then `COc1ccc(-c2nc3ccccn3c2-c2nc3ccc(Cl)cc3[nH]2)cc1`, with 95.2% (inactive). As to `O=c1c(CNc2ccc(S(=O)(=O)Nc3nccs3)cc2)coc2ccccc12`, the growth is 98.8% (inactive). Turning to `CN1CCN(c2nc(-c3cccc4ccccc34)nc3sc4c(c23)CCCCCC4)CC1`, the growth is 61.8% (inactive). Consider `COc1ccc2nc(-c3cc(-c4cc(OC)c(OC)c(OC)c4)n[nH]3)[nH]c2c1`, for which the growth is 36.2% (inactive). Then `COc1cccc(-c2nn(-c3ccccc3)cc2-c2ccnc(NCCNS(=O)(=O)c3ccc(Cl)cc3)c2)c1`, with 19.3% (inactive); and `O=S(=O)(NCCNc1cc(-c2cn(-c3ccccc3)nc2-c2cccc(O)c2)ccn1)c1ccc(C(F)(F)F)cc1`, with 5.29% (active).

For the compound `Cc1cc(C)c(NC(=O)c2sc3nc4c(cc3c2N)CCCC4)c(C)c1`, the growth is 71.8% (inactive). `C/C(=N\Nc1cc(C)c2ccccc2n1)c1ccccn1`: the growth is -28.7% (active). Then `C=C1C(=O)O[C@H]2[C@H]1CC/C(Cn1cc(-c3ccc(OC)cc3)nn1)=C\CC[C@@]1(C)O[C@@H]21`, with -12.3% (active); and `COC(=O)[C@]12CC[C@@H](C)[C@H](C)[C@@H]1C1=CC[C@@H]3[C@@]4(C)C[C@@H](OC(C)=O)[C@H](OC(C)=O)[C@@](C)(COC(C)=O)[C@@H]4[C@H](O)C[C@@]3(C)[C@]1(C)CC2`, with 18.1% (inactive). Then `COc1cccc(-c2nn(-c3ccccc3)cc2-c2ccnc(NCCCNS(=O)(=O)c3ccc(Cl)cc3)c2)c1`, with 23.5% (inactive); and `O=c1c(CNc2ccc(S(=O)(=O)Nc3ncccn3)cc2)coc2ccccc12`, with 99.9% (inactive); and `COc1ccc(-c2cc(/C=C/C(=O)c3ccc(OC)c(OC)c3)[nH]n2)cc1`, with 28.8% (inactive). Then `C#Cc1cc2c(N)c(C(=O)c3cc(OC)c(OC)c(OC)c3)[nH]c2cc1OC`, with 49.2% (inactive). As to `O=S(=O)(NCCNc1cc(-c2cn(-c3ccccc3)nc2-c2cccc(O)c2)ccn1)c1ccc(F)cc1`, the growth is -9.05% (active). The figure for `c1ccc2[nH]c(-c3cc(-c4ccc5c(c4)OCO5)n[nH]3)nc2c1` is 65% (inactive); for `COc1cccc(-c2nn(-c3ccccc3)cc2-c2ccnc(NCCCNS(=O)(=O)c3cccc(F)c3)c2)c1` it is 5.9% (active). For the compound `COc1cc(-c2cc(-c3nc4cc(Cl)c(Cl)cc4[nH]3)[nH]n2)cc(OC)c1OC`, the growth was 74% (inactive). The figure for `Oc1cc(/C=C/c2nc(N3CCOCC3)c3cc(Cl)c(Cl)cc3n2)cc(O)c1O` is 106% (inactive); for `Cc1cc(Nc2ccc(F)cc2)nc(N2CCN(c3ccnc4cc(Cl)ccc34)CC2)n1` it is 37.9% (inactive).

Turning to `COc1ccc(/C=C/C(=O)NCC(C)O)cc1` (stereo not drawn), the growth is 100% (inactive).

As to `COc1ccc(-c2cc(/C=C/C(=O)c3ccc(N)cc3)[nH]n2)cc1`, the growth is 35.7% (inactive). `CSc1ccc(N(C)c2nc(C)nc3c2CCC3)cc1`: the growth is 10% (inactive). With `OCCNc1nc(Nc2ccc(Cl)c(Cl)c2)nc2ccccc12`, the growth is 5.57% (active). Then `COc1cc(-c2cc(-c3nc4ccccc4[nH]3)[nH]n2)cc(OC)c1OC`, with 66.2% (inactive); and `O=C1CCN2C(=O)Nc3ccccc3C2C1` (stereo not drawn), with 93.5% (inactive). Take `Cc1[c-]onc1C.Cc1[c-]onc1C.[Ag].[Ag].[NH-]S(=O)(=O)c1ccc(N=Nc2cc(N=Nc3ccc(S([NH-])(=O)=O)cc3)c3c(NC(=O)C(Cl)Cl)cccc3c2OC(=O)C(Cl)Cl)cc1`: the growth is 45.8% (inactive). Then `Clc1ccc(Cn2cc(-c3nc4ccc(Br)nc4n3Cc3ccc(Cl)cc3)c3cccnc32)cc1`, with 53.1% (inactive); and `COC(=O)[C@]12CC[C@@H](C)[C@H](C)[C@@H]1C1=CC[C@@H]3[C@@]4(C)C[C@@H](OC(C)=O)[C@H](O)[C@@](C)(COC(C)=O)[C@@H]4[C@H](O)C[C@@]3(C)[C@]1(C)CC2`, with -68% (active).
